According to PubChem BioAssay (Tox21):
Several values for one entry are separate records, joined by “and”; a condition that tells them apart may be missing. Equal values may be shown once. Inconclusive results are not listed. Where a structure was tested more than once in an assay, its records may differ in their call. Activity calls are given as the source filed them. Unless noted, calls follow the shape of the dose curve; as a rule, active = well fitted curve in the direction sought with a large enough effect in the repeat runs; inconclusive = weak or mixed curves; inactive = no such curve, though single readings can be large; an effect the other way counts as inactive or inconclusive.

Key:
[1] = qHTS assay to identify small molecule antagonists of the vitamin D receptor (VDR) signaling pathway - cell viability counter screen (AID 743225); details: VDR-bla HEK293T viability, CellTiter-Glo luminescence, 16 h; series mostly up to 61 µM; also: nearly all actives have a fitted effect of over 50% in size; also: potency is read from the fitted curve at half-maximal effect
Outline: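 Compounds were pinned onto VDR-bla HEK 293T cells together with 1-alpha,25-dihydroxyvitamin D3 at 3 nM final. After 16 h at 37C and 5% CO2 plus the reporter readout, cell viability was measured by CellTiter-Glo luminescence (30 min, room temperature).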

[2] = qHTS assay to identify small molecule agonists of the NFkB signaling pathway - cell viability counter screen (AID 1159515; calls by dose curve; also: nearly all actives have a fitted effect of over 55% in size; also: potency is read from the fitted curve at half-maximal effect); details: NFkB-bla ME-180 viability, CellTiter-Glo luminescence, 5 h; series mostly up to 61 µM
Outline: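 Tox21 library compounds were tested for cytotoxicity against NFkB-bla ME-180 cells during a 5 hr exposure at 37 C. CellTiter-Glo luminescence served as the viability read-out.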

[3] = qHTS assay to identify small molecule agonists of the endoplasmic reticulum stress response signaling pathway - cell viability counter screen (AID 1159517; calls by dose curve; also: nearly all actives have a fitted effect of over 50% in size; also: potency is read from the fitted curve at half-maximal effect); details: ESRE-bla HeLa viability, CellTiter-Glo luminescence, 5 h; series mostly up to 61 µM
Outline: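 ESRE-bla HeLa cells (1,500/well) were plated overnight at 37 C and exposed to compounds for 5 hr. After the 2 hr beta-lactamase substrate read, CellTiter-Glo went into the same wells, and luminescence was read after 30 min at room temperature.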

[4] = qHTS assay to identify small molecule antagonists of the retinoid-related orphan receptor gamma (ROR-gamma) signaling pathway - cell viability counter screen (AID 1159520); details: Tet-on RORgamma CHO cells viability, ATP luminescence, 16 h; series mostly up to 92.4 µM; also: nearly all actives have a fitted effect of over 50% in size; also: potency is read from the fitted curve at half-maximal effect
Outline: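 Cytotoxicity was read from cellular ATP (CellTiter-Glo luminescence) after 16 hr at 37 C with 1 uM doxycycline induction. The inducer was added 2 hr after compound transfer to Tet-on ROR gamma CHO cells.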

[5] = target: Nuclear receptor ROR-gamma (Homo sapiens) (UniProt P51449); experiment: qHTS assay to identify small molecule antagonists of the retinoid-related orphan receptor gamma (ROR-gamma) signaling pathway (AID 1159521; also: nearly all actives have a fitted effect of over 50% in size; also: potency is read from the fitted curve at half-maximal effect); details: Tet-on RORgamma CHO cells, RORE-luciferase, 16 h; series mostly up to 92.4 µM
Outline: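 Test compounds were applied to Tet-on RORγ CHO cells 2 h ahead of doxycycline hyclate (1 uM final). Luciferase reporter activity was quantified by luminescence after 16 h at 37 C and 5% CO2.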

[6] = qHTS assay to identify small molecule agonists of the AP-1 signaling pathway - cell viability counter screen (AID 1159525; calls by dose curve; also: nearly all actives have a fitted effect of over 55% in size; also: potency is read from the fitted curve at half-maximal effect); details: ME-180 AP-1-bla cells viability, ATP luminescence, 5 h; series mostly up to 76.8 µM
Outline: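 Intracellular ATP by Cell Titer Glo luminescence (30 min, RT) in the same ME-180 AP-1-bla wells after the 5 h compound exposure at 37 °C. Normalised to tetra n-octyl ammonium bromide and DMSO controls.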

[7] = qHTS assay to identify small molecule agonists of the vitamin D receptor (VDR) signaling pathway - cell viability counter screen (AID 743224); details: VDR-bla HEK293T viability, CellTiter-Glo luminescence, 16 h; series mostly up to 62.6 µM; also: nearly all actives have a fitted effect of over 50% in size; also: potency is read from the fitted curve at half-maximal effect
Outline: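 CellTiter-Glo viability readout on VDR-bla cells, measured after 16 h of compound treatment at 37C in the same wells.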

[8] = qHTS assay to identify small molecule agonists of the AP-1 signaling pathway (AID 1159526; calls by dose curve); details: ME-180 (cervical carcinoma) AP-1-bla reporter, beta-lactamase FRET ratio, 5 h; series mostly up to 76.8 µM
[9] = target: Retinoic acid receptor RXR-alpha (Homo sapiens) (UniProt P19793); experiment: qHTS assay to identify small molecule agonists of the RXR signaling pathway (AID 1159527; calls by dose curve; also: nearly all actives have a fitted effect of over 35% in size); details: HEK293T RXRa-UAS-bla, beta-lactamase ratio, 16 h; series mostly up to 76.8 µM
Chain of Retinoic acid receptor RXR-alpha (Homo sapiens) (P19793 whole entry, looked up): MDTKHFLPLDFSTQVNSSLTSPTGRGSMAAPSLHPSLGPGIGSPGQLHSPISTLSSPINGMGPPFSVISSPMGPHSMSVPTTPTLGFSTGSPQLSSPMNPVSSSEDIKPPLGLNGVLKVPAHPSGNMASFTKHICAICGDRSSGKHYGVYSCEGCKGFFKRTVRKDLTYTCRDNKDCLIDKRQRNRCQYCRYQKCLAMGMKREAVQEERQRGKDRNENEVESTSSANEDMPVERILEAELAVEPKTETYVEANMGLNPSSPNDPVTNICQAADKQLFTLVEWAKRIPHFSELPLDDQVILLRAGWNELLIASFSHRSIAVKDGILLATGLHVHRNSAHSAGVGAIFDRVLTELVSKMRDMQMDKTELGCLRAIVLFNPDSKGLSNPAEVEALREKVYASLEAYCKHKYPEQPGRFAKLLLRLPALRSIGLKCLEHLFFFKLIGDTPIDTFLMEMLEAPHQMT
Outline: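 Using 9-cis retinoic acid as the reference agonist, chemicals were tested in HEK 293T cells […] for 16 hr; substrate loading lasted 2 hr at room temperature.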

Measured: Potency

Cc1ccc([N+](=O)[O-])[c]2c1[O][Hg]2
active: [1] 3.01 µM | [2] 6.01 µM | [3] 23.9 µM | [4] 1.19 µM | [5] 0.376 µM | [6] 6.01 µM

Nc1cc(Cl)ccc1Cl
not listed: [6]
inactive: all other assays above

CC(Cc1ccc(OCC(=O)O)cc1)NCC(O)c1csc(C(F)(F)F)n1 (stereo unspecified)
not listed: [3] | [9]
inactive: all other assays above

O=C1C2(Cl)C3(Cl)C4(Cl)C(Cl)(Cl)C5(Cl)C3(Cl)C1(Cl)C5(Cl)C24Cl (stereo unspecified)
active: [7] 48.2 µM and 41.8 µM | [1] 48.2 µM and 46.9 µM | [2] 52.6 µM | [3] 48.2 µM | [4] 21.3 µM and 46.5 µM | [5] 12 µM and 29.3 µM

Cc1cccc(Cc2cnc[nH]2)c1C
inactive: [7] | [2] | [5] | [6] | [9]

CC[C@H](C)[C@H]1O[C@]2(C=C[C@@H]1C)C[C@@H]1C[C@@H](C/C=C(\C)[C@@H](O[C@H]3C[C@H](OC)[C@@H](O[C@H]4C[C@H](OC)[C@@H](NC)[C@H](C)O4)[C@H](C)O3)[C@@H](C)/C=C/C=C3\CO[C@@H]4[C@H](O)C(C)=C[C@@H](C(=O)O1)[C@]34O)O2
active: [7] 3.09 µM | [1] 4.36 µM | [2] 34.7 µM | [3] 19.5 µM | [4] 13.7 µM | [5] 3.86 µM | [6] 13.8 µM

CCCCc1ccccc1
inactive: [7] | [1] | [2] | [4] | [5]

CN1C(=O)[C@@H](NC(=O)c2cc3ccccc3[nH]2)N=C(c2ccccc2)c2ccccc21
not listed: [4] | [8]
inactive: all other assays above

Clc1ccc(C(c2ccc(Cl)cc2)C(Cl)Cl)cc1
active: [7] 49.8 µM and 38.9 µM | [2] 49.8 µM | [5] 55.4 µM and 54.5 µM | [6] 24.9 µM and 34.7 µM

CCC[CH2][Sn]([CH2]CCC)([CH2]CCC)[O][Sn]([CH2]CCC)([CH2]CCC)[CH2]CCC
active: [7] 0.603 µM | [1] 0.852 µM | [2] 0.24 µM | [3] 0.269 µM | [5] 0.168 µM | [6] 0.537 µM

c1ccc2c(c1)cc1ccc3cccc4ccc2c1c34
inactive: [7] | [2] | [3] | [5] | [6]

CC(C)[C@@H](Nc1ccc(C(F)(F)F)cc1Cl)C(=O)OC(C#N)c1cccc(Oc2ccccc2)c1 (stereo partly specified)
not listed: [8] | [9]
inactive: all other assays above

Nc1nc(N)c(N)c(N)n1
not listed: [1] | [3] | [9]
inactive: all other assays above

O=C1C(Cl)=C(Cl)C(=O)C(Cl)=C1Cl
inactive: [6]
active: [7] 12.3 µM and 13.8 µM | [2] 38.9 µM | [3] 54.8 µM | [5] 12.1 µM and 30.6 µM

ClC1=C(Cl)[C@]2(Cl)[C@H]3[C@H]([C@@H]4C=C[C@H]3C4)[C@@]1(Cl)C2(Cl)Cl
inactive and 54.9 µM (active): [7]
active: [2] 54.9 µM | [3] 21.8 µM and 49 µM | [5] 54.4 µM | [6] 38.9 µM
inactive: [1] | [9]

CC1(C)[C@H](/C=C2\CCSC2=O)[C@@H]1C(=O)OCc1coc(Cc2ccccc2)c1
active: [5] 27.3 µM
inactive: [2] | [4] | [6] | [9]
